Screening data (PubChem)
DENV2 CPE rescue = DENV2-induced cell death inhibition | CPE inhibition, % at 9.99 µM | DENV2-infected cells, cytopathic effect rescue, plate reader | AID 651640 | 350,000 compounds, 1.7% hits; in the data active means CPE inhibition above about 20%, passing the limit was not always enough; inconclusive means no clear call, values can overlap the other calls; tested in BHK-21 cells;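 further: 0% = median of neutral control wells and 100% = median of positive control wells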
RAD52 inh = blocks human RAD52 DNA annealing | P43351 | 360,000 compounds, 0.46% hits | inhibition, % at 18.7 µM | recombinant RAD52 DNA annealing, FRET fluorescence;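 active means every replicate showing at least 50% inhibition; inconclusive means mean inhibition at least 50% but not in every replicate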
Target sequence (P43351 whole entry, looked up): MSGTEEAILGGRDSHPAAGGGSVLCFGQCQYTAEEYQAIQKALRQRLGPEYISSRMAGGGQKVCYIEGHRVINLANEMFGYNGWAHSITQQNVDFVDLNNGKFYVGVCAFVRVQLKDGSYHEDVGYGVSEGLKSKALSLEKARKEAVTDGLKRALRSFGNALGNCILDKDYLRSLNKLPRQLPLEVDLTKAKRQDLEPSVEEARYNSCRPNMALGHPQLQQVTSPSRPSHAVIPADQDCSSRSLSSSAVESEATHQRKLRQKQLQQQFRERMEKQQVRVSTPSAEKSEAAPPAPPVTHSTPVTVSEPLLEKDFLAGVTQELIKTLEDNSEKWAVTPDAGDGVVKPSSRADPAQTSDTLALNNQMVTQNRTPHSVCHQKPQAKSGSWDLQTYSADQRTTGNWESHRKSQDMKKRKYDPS
FGF22 binding = shifts melting point of recombinant human FGF22. recombinant FGF22 thermal shift, SYPRO orange fluorescence; percent of sucrose octasulfate shift, DMSO zero. activity (Tm shift, normalised), % at 9.99 µM. 340,000 compounds, 1.5% hits. AID 651658;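 active means mean Tm shift, scaled 0 neutral to 100 positive control, at about 1.3% or above, every replicate too, limit read from the data; inconclusive means no clear call, values can overlap the other calls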
MLL AF4-AF9 inh = MLL-AF4/AF9 protein interaction inhibition. AID 651704. 350,000 compounds, 0.47% hits. P42568. inhibition, % at 10 µM. AlphaScreen, biotin-AF4 peptide binding to FLAG-AF9;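 active means every replicate reaching a set inhibition limit, whatever the replicate mean, cut at about 25% in these data; inconclusive means mean inhibition reaches that limit but some replicates miss it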;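 further: 0% = plate neutral control median and 100% = total signal loss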
ERAP1 inh = inhibitors of human ERAP1 aminopeptidase; inhibition, % at 10.7 µM; recombinant ERAP1, Leu-AMC fluorescence, 60 min; 340,000 compounds, 0.15% hits; Q9NZ08;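 active means mean replicate inhibition of at least 30%, or all replicates individually reaching that 30% level; inactive means mean below 30% and not every replicate reaching it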;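 further: 0% = neutral control wells and 100% = L-leucinethiol positive control wells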
Numbers without * were called inactive; ? = inconclusive; . = no result shown. Most compounds without a hit are left out; they make up all but 4% or so of the library.

SMILES | DENV2 CPE rescue | RAD52 inh | FGF22 binding | MLL AF4-AF9 inh | ERAP1 inh
O=C(Cn1cc(COc2c(Br)cc(F)cc2Br)nn1)c1ccc(O)cc1 | -6 | -9 | 0 | -2 | 1
CC(=O)N(C)C[C@H]1Oc2ncc(C#Cc3ccccc3)cc2C(=O)N([C@@H](C)CO)C[C@@H]1C | 9 | 6 | 0 | -1 | -2
COc1ccc2c3c([nH]c2c1)[C@@H](CO)N(Cc1ccncc1)CC31CN(C(=O)Cc2ccncc2)C1 | ? | -27 | 0 | 4 | -1
O=C(c1ccc(N2CCN(C(=O)c3ccccc3)CC2)cc1)c1cccc(F)c1 | 65* | -20 | 0 | 6 | 6
COc1cccc(C#Cc2cnc3c(c2)C(=O)N([C@@H](C)CO)C[C@@H](C)[C@H](CN(C)C(=O)C2CC2)O3)c1 | -8 | 4 | 0 | 1 | -3
Cc1ccc(S(=O)(=O)N(C)C[C@@H]2OCCCC[C@H](C)Oc3ccc(NS(=O)(=O)c4c(C)noc4C)cc3C(=O)N([C@H](C)CO)C[C@H]2C)cc1 | 112* | -72 | 0 | 2 | -1
COCCN1CCN(Cc2nc(C3(c4ccc(C)cc4)CCCC3)no2)CC1 | 2 | 4 | 43* | 1 | 0
C[C@@H]1CCCCO[C@@H](CN(C)C(=O)Nc2ccc(C(F)(F)F)cc2)[C@H](C)CN([C@@H](C)CO)C(=O)c2cc(NC(=O)c3ccncc3)ccc2O1 | 76* | -39 | 0 | -2 | -1
CC1CN(S(=O)(=O)c2cccc(C(=O)NCCc3ccc(S(N)(=O)=O)cc3)c2)CC(C)O1 (stereo not given) | -2 | -7 | 43* | 5 | 0
COc1ccc(Nc2nc(NCc3ccco3)nc(N/N=C/c3ccc(O)cc3)n2)cc1 | -7 | -11 | 1.9* | 12 | 2
CN(C)S(=O)(=O)Oc1ccsc1C(=O)Nc1ccc(C(F)(F)F)cc1 | -3 | -21 | 0 | -4 | -2
CO[C@H]1CN(C)C(=O)c2ccc(NC(=O)Nc3c(C)noc3C)cc2OC[C@@H](C)NC[C@@H]1C | 5 | -5 | 0 | -1 | .
Cc1noc(C)c1NC(=O)Nc1cccc2c1O[C@H](CN(C)S(=O)(=O)c1ccc(F)cc1)[C@@H](C)CN([C@@H](C)CO)C2=O | 32* | -7 | 1 | -1 | -1
C[C@@H]1CN([C@H](C)CO)C(=O)c2c(c3ccccc3n2C)-c2ccccc2CO[C@@H]1CN(C)C(=O)[C@H](C)c1ccccc1 | -12 | 11 | 0 | -9 | -5
C[C@@H]1CN([C@H](C)CO)C(=O)Cc2cc(NC(=O)Cn3cnnn3)ccc2O[C@H]1CN(C)Cc1ccc2c(c1)OCO2 | 9 | 8 | 0 | -2 | -2
Cc1ccc(Nc2nc(NCCO)c3ccccc3n2)cc1C | -22 | 27 | 0 | 18 | -30
C[C@@H]1CN([C@@H](C)CO)C(=O)Cc2cc(NC(=O)Nc3cccc4ccccc34)ccc2O[C@H]1CN(C)C(=O)NC1CCCCC1 | 25* | -5 | 0 | 5 | 2
Cc1ccc(S(=O)(=O)Nc2cccc3c2O[C@H](CN(C)S(=O)(=O)c2cccs2)[C@@H](C)CN([C@H](C)CO)C3=O)cc1 | -6 | -9 | 0 | 0 | 0
C/C=C(/C)C(=O)O[C@@H]1c2c(ccc3ccc(=O)oc23)OC(C)(C)[C@@H]1OC(=O)/C(C)=C\C | 26* | -10 | 0 | 0 | -2
CC(=O)Nc1cccc(Nc2cc(C)nn2C)c1 | 73* | -7 | 0 | -3 | -6
COCCN(C[C@@H]1N[C@@H](CO)[C@H]1c1ccc(-c2cccnc2)cc1)C(C)=O | 30* | -5 | 0 | 0 | -1
COC(=O)c1ccc(CNCC(=O)Nc2ccc(C(=O)OC)cc2)cc1 | . | -5 | 43* | 0 | 1
COc1ccc(CN2CC3(CCN(S(=O)(=O)c4ccc(C)cc4)CC3)c3c([nH]c4cc(OC)ccc34)[C@H]2CO)cc1 | -24 | . | . | -5 | .
CC(C)(C)NC(=O)CN(Cc1cccs1)C(=O)CNS(=O)(=O)c1ccc(F)cc1 | -1 | -7 | 43* | -2 | 1
Cc1ccc(S(=O)(=O)N(C)C[C@H]2OCCCC[C@@H](C)Oc3ccc(NS(=O)(=O)c4c(C)noc4C)cc3C(=O)N([C@H](C)CO)C[C@H]2C)cc1 | 21* | -58 | -1 | 1 | -2
COc1ccc(CN(C)CC(=O)NC(C)c2ccccc2)c(OC)c1 (stereo not given) | -2 | -7 | 0 | 2 | -2
C[C@@H]1CCCCO[C@H](CN(C)CC2CC2)[C@@H](C)CN([C@H](C)CO)C(=O)c2cc(NC(=O)Nc3ccc4c(c3)OCO4)ccc2O1 | 7 | 23 | 0 | 25* | 0
N#CCC(=O)Nc1cc(C(F)(F)F)ccc1N1CCOCC1 | -8 | -10 | 0 | 1 | 3
O=C(N/N=C/c1cccnc1)c1cccc(Cl)c1 | -7 | -12 | 0 | -1 | -3
